“And” between values parts separate entries of the source, which are not always exact repeats. Equal entries are not always repeated. Inconclusive results are not listed. A number with no mark means an inactive call. The source made the active and inactive calls. Calls follow the shape of the dose curve; as a rule, active = well fitted curve in the direction sought with a large enough effect; inconclusive = small, poorly fitted or top-dose-only effect, or another doubt; inactive = no such curve, though single readings can be large; an effect the other way counts as inactive or inconclusive.
Experiments:
[1] = molecular target: Cellular tumor antigen p53 (Homo sapiens) (UniProt P04637); experiment: Primary qHTS for small molecule compounds that upregulate eGFP-tagged delta133p53alpha (in N-terminal) cells. (AID 2060322); conditions: NCI-H358 eGFP-delta133p53alpha fluorescence, 24 h; activation: stronger effect = higher value; also: nearly all actives have a fitted effect of over 75% in size; also: potency is read from the fitted curve at half-maximal effect;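 as to activation: series mostly up to about 56 µM; 0% = DMSO vehicle and 100% = reference activator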
Cellular tumor antigen p53 (Homo sapiens), sequence (P04637 whole entry, looked up): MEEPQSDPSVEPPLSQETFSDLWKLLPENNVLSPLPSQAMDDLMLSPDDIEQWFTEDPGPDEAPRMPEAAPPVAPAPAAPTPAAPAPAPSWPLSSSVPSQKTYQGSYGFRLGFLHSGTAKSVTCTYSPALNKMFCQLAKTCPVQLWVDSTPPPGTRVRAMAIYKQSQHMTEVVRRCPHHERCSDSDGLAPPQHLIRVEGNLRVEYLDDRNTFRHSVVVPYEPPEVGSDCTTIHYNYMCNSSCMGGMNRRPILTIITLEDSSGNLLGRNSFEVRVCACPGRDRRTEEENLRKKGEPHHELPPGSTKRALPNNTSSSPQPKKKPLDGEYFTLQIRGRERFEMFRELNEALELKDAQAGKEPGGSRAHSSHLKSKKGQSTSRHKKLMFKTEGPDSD
In short: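 NCI-H358 cells pre-induced 24 h with 10 ng/ml doxycycline to express N-terminal eGFP-delta133p53alpha, then dosed 24 h at 37C without doxycycline; fixed, Hoechst-stained, GFP intensity by laser scanning cytometry, normalized to DMSO (0%) and 57.5 uM 5-azacytidine (100%).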

[2] = molecular target: Aldehyde dehydrogenase, mitochondrial (Homo sapiens) (UniProt P05091); experiment: qHTS for Inhibitors of the Aldehyde Dehydrogenase Family (ALDH2) Primary screen (AID 2061308);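 also: plate controls were vehicle for no effect and reference inhibitor for full effect; nearly all actives have a fitted effect of over 55% in size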
[3] = molecular target: Retinaldehyde dehydrogenase 3 (Homo sapiens) (UniProt P47895); experiment: qHTS for Inhibitors of the Aldehyde Dehydrogenase Family (ALDH1A3) Primary screen (AID 2061315);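 also: plate controls were DMSO vehicle for no effect and reference inhibitor for full effect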
[4] = BET inhibitor-based combinations targeting novel dependencies in MECOM-rearranged (r) AML: SET-2 cell line (AID 2202231); conditions: SET-2 AML cells viability, CellTiter-Glo luminescence, 48 h; viability: stronger effect = lower value, concentration not given here; also: nearly all actives have a fitted effect of over 35% in size; also: potency is read from the fitted curve at half-maximal effect;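 as to viability: plate controls were DMSO treated cells for no effect and wells without cells for full effect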
In short: (§1)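 Each compound was tested at eleven concentrations on cells seeded at 500/well. After two days' incubation, ATP-based luminescence reported viability; responses relative to DMSO and blank wells yielded AUC and cell-line-centred Z-AUC.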

[5] = BET inhibitor-based combinations targeting novel dependencies in MECOM-rearranged (r) AML: OCI-AML3 cell line (AID 2202232); conditions: Potency: OCI-AML3 viability; also: nearly all actives have a fitted effect of over 35% in size; also: potency is read from the fitted curve at half-maximal effect
In short: as §1

[6] = BET inhibitor-based combinations targeting novel dependencies in MECOM-rearranged (r) AML: MV-4-11 cell line (AID 2202233); also: nearly all actives have a fitted effect of over 45% in size; also: potency is read from the fitted curve at half-maximal effect
In short: (§2)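 First, 500 cells per well were seeded; next, drugs were pinned as 11-point doses; then plates sat 48 hr in the incubator; finally CellTiter-Glo was added and luminescence read, with AUC and Z-AUC computed.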

[7] = BET inhibitor-based combinations targeting novel dependencies in MECOM-rearranged (r) AML: HNT-34 cell line (AID 2202234); also: nearly all actives have a fitted effect of over 35% in size; also: potency is read from the fitted curve at half-maximal effect
In short: as §2

[8] = BET inhibitor-based combinations targeting novel dependencies in MECOM-rearranged (r) AML: UCSD-AML1 cell line (AID 2202235); also: nearly all actives have a fitted effect of over 40% in size; also: potency is read from the fitted curve at half-maximal effect
In short: as §2

[9] = BET inhibitor-based combinations targeting novel dependencies in MECOM-rearranged (r) AML: AML-191 cell line (AID 2202236; also: nearly all actives have a fitted effect of over 35% in size; also: potency is read from the fitted curve at half-maximal effect)
In short: as §1

[10] = BET inhibitor-based combinations targeting novel dependencies in MECOM-rearranged (r) AML: AML-194 cell line (AID 2202237; also: nearly all actives have a fitted effect of over 40% in size; also: potency is read from the fitted curve at half-maximal effect)
In short: as §1

Row | SMILES | Potency [1] | Potency [2] | Potency [3] | Potency [4] | Potency [5] | Potency [6] | Potency [7] | Potency [8] | Potency [9] | Potency [10] | activation [1] | viability [4] [%]
1 | CCOc1cc(C(=O)N2CCC(N3CCN(C)CC3)CC2)ccc1Nc1ncc2c(n1)N(C1CCCC1)c1ccccc1C(=O)N2C | 30.1 µM (active) | inactive | inactive | 14.8 µM (active) | 3.32 µM (active) | 1.66 µM (active) | 13.2 µM (active) | 5.25 µM (active) | 11.8 µM (active) | 8.33 µM (active) |  | 
2 | CC(C)(C)C(=O)CN1C(=O)[C@H](NC(=O)Nc2cccc(C(=O)O)c2)CN(C2CCCCC2)c2ccccc21 |  | inactive | inactive |  | inactive | inactive | inactive | inactive | inactive | inactive | -7.67% | 110
3 | Cc1ccc(C(=O)Nc2cccc(C(F)(F)F)c2)cc1-c1ccc2nc(NCCN3CCOCC3)ncc2c1 | 26.9 µM (active) | inactive | inactive | 11.8 µM (active) | 0.525 µM (active) | 2.35 µM (active) | 0.0934 µM (active) | 3.32 µM (active) | 2.63 µM (active) | 3.32 µM (active) |  | 
4 | CCOC(=O)[C@H]1O[C@@H]1C(=O)N[C@@H](CC(C)C)C(=O)NCCC(C)C |  | inactive | inactive |  | 18.6 µM (active) | 14.8 µM (active) | inactive | inactive | inactive | inactive | 4.33% | 108
5 | O=C1CCC[C@@H]2[C@H]3CCC[N+]4([O-])CCC[C@@H](CN12)[C@@H]34 (stereo not given in full) |  | inactive | inactive |  | inactive | inactive | inactive | inactive | inactive | inactive | 7.08% and -17.9% | 118
6 | O=C(c1ccc(Nc2nccc(-c3cc4ccccc4s3)n2)cc1)N1CCC(N2CCCC2)CC1 |  | inactive | inactive | 6.61 µM (active) | 18.6 µM (active) | 1.86 µM (active) | 5.25 µM (active) | 3.32 µM (active) | 7.42 µM (active) | 7.42 µM (active) | -33.3% | 
7 | Cc1cnc(Nc2ccc(F)cc2Cl)nc1-c1c[nH]c(C(=O)N[C@H](CO)c2cccc(Cl)c2)c1 |  | inactive | inactive | 23.5 µM (active) | 4.68 µM (active) | 20.9 µM (active) | 18.6 µM (active) | 20.9 µM (active) | 16.6 µM (active) | 18.6 µM (active) | 12% and 13.4% | 
8 | CC(C)c1c2cc(-c3ccnc(NC4CCC(NC5CCOCC5)CC4)n3)ccc2nn1C (stereo not given) | 0.478 µM (active) | inactive | inactive | 0.296 µM (active) | 0.209 µM (active) | 0.0934 µM (active) | 0.235 µM (active) | 0.118 µM (active) | 0.166 µM (active) | 0.417 µM (active) |  | 
9 | CCc1ccc(C(=O)Nc2cc(CN3CCN(C)CC3)cc(C(F)(F)F)c2)cc1C#Cc1cnc2ccnn2c1 | 19 µM (active) | inactive | inactive | 14.8 µM (active) | 10.5 µM (active) | 7.42 µM (active) | 1.86 µM (active) | 9.34 µM (active) | 5.9 µM (active) | 5.9 µM (active) |  | 
10 | Cc1ccccc1C(C(=O)NC1CCCCC1)N(C(=O)CNc1ccc(C#N)cc1)c1cccc(F)c1 (stereo not given) |  | inactive | inactive |  | inactive | inactive | inactive | inactive | inactive | inactive | 17.1% and 3.57% | 109
11 | O=C(Nc1ccnc(NC(=O)C2CC2)c1)c1c(Cl)cccc1Cl | 12 µM (active) | inactive | inactive | 7.42 µM (active) | 7.42 µM (active) | 4.68 µM (active) | 4.17 µM (active) | 3.32 µM (active) | 5.25 µM (active) | 7.42 µM (active) |  | 
12 | NS(=O)(=O)c1cc(Cl)c(Cl)c(S(N)(=O)=O)c1 |  | inactive | inactive |  | inactive | inactive | inactive | inactive | inactive | inactive | -9.17% and 1% | 115
13 | O=C(Nc1nc2cccc(-c3ccc(CN4CCS(=O)(=O)CC4)cc3)n2n1)C1CC1 | 43.2 µM (active) and 34.3 µM (active) | inactive | inactive | 18.6 µM (active) | 14.8 µM (active) | 3.32 µM (active) | 14.8 µM (active) | 5.9 µM (active) | 9.34 µM (active) | 13.2 µM (active) |  | 
14 | CNC(=O)c1c(-c2ccc(F)cc2)oc2cc(N(CCO)S(C)(=O)=O)c(C3CC3)cc12 |  | inactive | inactive |  | inactive | inactive | inactive | inactive | inactive | inactive | -6.02% and -15.2% | 119
